Source: ChEMBL document CHEMBL3988442, “University of Dundee, Small-Polar-MMV Screening Library” (2021)
The campaign covered roughly 48,000 compounds. About 13,000 (27%) showed an effect of 50% or more. Some of the results follow.

Test system: Wolbachia pipientis
Assay: Anti-Wolbachia Cell-Based Screen
Format: functional
Design: scale not given: in the data most compounds retested in dose-response had high values
Conditions: 5 µM

Compound	Percent Effect
CCc1nc(N)nc(N2CCCC3(CCOCC3)C2)c1C	10.4%
Cc1cnn(CCC(=O)NS(=O)(=O)N2CCc3ccccc32)c1	5.056%
Cc1nn(CC(C)C)c(N(C)C)c1CNCCS(C)(=O)=O	-9.669%
CCCn1nc(C)c(CN(CCN(C)C)Cc2ccccn2)c1C	95.65%
CN(C)C(=O)CS(=O)(=O)Cc1cc(Cl)c2c(c1)OCCO2	128.9%
COCCc1noc(-c2ccc(N[C@H]3CCCCNC3=O)nc2)n1	-20.61%
CN1CCCC(c2nnc3n2CCN(S(=O)(=O)c2ccccc2Cl)C3)C1 (stereo unspecified)	97.31%
C=C(C)CN(CC)Cc1nc(C(C)(C)C)no1	1.625%
CC(Oc1ccc(F)cc1F)C(=O)N1CCC2(CCCO2)CC1 (stereo unspecified)	-4.107%
CCOCCn1c(=O)[nH]c2cc(C(=O)N(C)Cc3nc(C)cs3)ccc21	-23.7%
CCCc1cc(CN(C)C2CSCCSC2)n[nH]1	-33.01%
Cn1nc2c(cc1=O)CN(Cc1nnc(C3CC3)o1)CC2	7.472%
O=C(c1ccoc1)N1CCC(O)(C(F)(F)F)CC1	69.76%
CN1C(=O)C2(CCN(C(=O)c3ccccc3)CC2)c2cc(F)ccc21.Cl	-1.303%
COCCN(C)C[C@@H]1CN(c2cc(C)nc3ccccc23)C[C@@H]1CO	85.76%
CCN(CC)C(C)CNC(=O)c1cccnc1Oc1cccnc1 (stereo unspecified)	-104.8%
O=C(c1ncccc1O)N1CCN(Cc2ccco2)C(CCO)C1 (stereo unspecified)	-8.878%
CS(=O)(=O)NCCCNC(=O)c1cccnc1O	-1.609%
CC(=O)N1CCCC(Cc2nccn2C)C1 (stereo unspecified)	104.6%
Cc1cc(C)nc(N2CCC(C(=O)Nc3ccc(C(C)C)cc3)CC2)n1	135.6%
Cc1c(C(C)NCC2CCCC2)cnn1-c1ccc(F)cc1F (stereo unspecified)	0.5195%
Cc1ccc(NC2CCN(C(=O)c3cc(C(N)=O)cs3)CC2)nn1	7.568%
COC(=O)c1cc(NC(=O)CCc2cscn2)ccc1C	-13.27%
COCc1c(C(=O)N2CCCC(C(=O)c3ccccc3)C2)noc1C (stereo unspecified)	18.29%
COc1ccc(OC)c(CCNC(=O)CCC2CCCO2)c1 (stereo unspecified)	18.05%
CN(C)C(CNCc1nc(-c2ccsc2)no1)c1cccs1 (stereo unspecified)	32.89%

Compound	Percent Effect
Cc1ccc(CN2CCC3(CCN(Cc4ccncc4)CC3)CC2)cc1	-6.544%
Cc1ccsc1[C@@H]1CCN(C(=O)CCOc2ccccc2)C[C@H]1O	-3.102%
COC(=O)CCC(=O)N1CCCC2(CCCN2Cc2cccc(F)c2)C1.O=C(O)C(F)(F)F (stereo unspecified)	107.2%
O=C(CNC1CCc2ncnn2C1)N(Cc1cccs1)C1CC1 (stereo unspecified)	0.7257%
CN(C)[C@H]1CN(C(=O)c2ccc3sc4c(c3c2)CCNC4=O)C[C@@H]1O	13.68%
Cn1cnnc1SCC(=O)N1C[C@H]2CC[C@@H]1CN(Cc1cccnc1)C2	-4.246%
Fc1cccc(CN2CCC(c3noc(-c4ccccn4)n3)CC2)c1F	179%
Cc1cc(C[C@@H]2COC[C@@H]2NC(=O)CN2CCOC2=O)on1	-12.63%
Cc1ccccc1C(=O)N1CCC2(CCCN2CCN(C)C)CC1.O=C(O)C(F)(F)F.O=C(O)C(F)(F)F	100.3%
Fc1cnc(N2CCCC3(CCN(c4ncccn4)C3)C2)nc1 (stereo unspecified)	88.49%
Cc1ccc(CC(NC(=O)CN(C)C2CC2)c2ccccn2)cc1 (stereo unspecified)	-26.42%
CC(C)c1nc(N2CCC(N3CCCCCC3)CC2)c2cnn(C)c2n1	83.71%
CCN1CCCN(c2ncccc2C(=O)N2CCCCC2)CC1	-13.17%
O=C(c1nn(-c2ccccc2F)cc1O)N1CCCC1	-1.057%
CC(C)Oc1cc(N2C[C@H](C3CC3)[C@@H](N)C2)nc(N)n1	12.97%
O=C(CS(=O)(=O)Cc1ccccc1)NCc1ccccc1F	-49.77%
O=C(O)C(F)(F)F.O=C([C@@H]1COC[C@H]2CN(CC3CC3)C[C@H]21)N1CCC(F)CC1	-0.2992%
Cc1cnc(C(=O)N2C[C@H]3CC[C@@H]2CN(S(=O)(=O)N(C)C)C3)cn1	-4.38%
Cc1cc(C)n(CC2(CNC(=O)C(c3ccccc3F)N(C)C)CC2)n1 (stereo unspecified)	-12.38%
CNCC(=O)NC1CC(C)(C)Cc2nc(C(C)(C)C)ncc21 (stereo unspecified)	107.2%
Cc1nc(CNC(=O)CCCc2cccs2)no1	-18.16%
CC(=O)N(Cc1noc(C)n1)C1CCN(Cc2ccncc2Cl)C1 (stereo unspecified)	6.525%
CCS(=O)(=O)N1CCC2(CC1)CC(COC)N(c1ncccn1)C2.O=C(O)C(F)(F)F (stereo unspecified)	-2.955%
COc1cccc(N2CCC(CNC(=O)NCc3ccco3)C2)c1 (stereo unspecified)	2.217%
O=C(C1=CC2(CCNCC2)c2ccccc21)N1CCCC1	-0.6834%
CC(C)COCC(C)NC(=O)NCc1cccc(-n2cncn2)c1 (stereo unspecified)	11.71%

Compound	Percent Effect
Cc1ccnn1CCC(=O)N(Cc1ccsc1)CC(C)C	6.512%
COC(=O)CC(NC(=O)c1cccc(CS(C)(=O)=O)c1)c1cccs1 (stereo unspecified)	18.46%
O=C(CN1CCN(CC2CCOc3ccccc3C2)CC1)N1CCCC1 (stereo unspecified)	1.365%
CC1COc2ccccc2N1C(=O)CCc1cscn1 (stereo unspecified)	-5.764%
O=c1cc(-c2ccccc2)nc2n1CCCCC2	110.3%
CS(=O)(=O)NCC1CCCN(Cc2ccc(F)c3cccnc23)C1 (stereo unspecified)	-1.722%
Cc1ccc(SCCN(C)C(=O)c2cn(CCN)nn2)cc1	1.127%
O=C(CCn1ccccc1=O)Nc1ccc(I)cc1	-0.04239%
CN(C)C(=O)N1CCC(C(=O)NCCNc2ncccc2C#N)CC1	-1.068%
CCN1CCOCC2(CCCN(c3nncs3)C2)C1 (stereo unspecified)	-9.534%
O=C1CC2(CCN(Cc3ncc[nH]3)CC2)CN1Cc1ccc(Cl)cc1	9.235%
Cc1nc(Nc2ccccn2)cc(N2CCN(S(C)(=O)=O)CC2)n1	-12.78%
Cc1cc(Cl)c2c(c1)C1(NC(=O)c3cccnc3N1)C(=O)N2 (stereo unspecified)	-1.916%
O=C(c1cc(C2CC2)nc2onc(-c3ccccc3)c12)N1CCOCC1	3.139%
CC(C)CN1C(=O)CO[C@@H]2CN(C(=O)C3CCOCC3)C[C@H]21	-22.5%
Cc1nc(N2CCC3(CCCNC3=O)C2)nc2c1CCCC2 (stereo unspecified)	1.379%
Cc1cccc(CCNC(=O)CCS(=O)(=O)C2CCCC2)c1	1.788%
c1ccc(-c2nc(CNC3CCc4ncnn4C3)no2)cc1 (stereo unspecified)	109.8%
CC(SCCS(C)(=O)=O)c1nc(Cc2ccc(F)cc2)no1 (stereo unspecified)	-13.13%
NCC(=O)N1CCCC(O)(CN2CCN(c3ccccc3)CC2)CC1 (stereo unspecified)	149.6%
CS(=O)(=O)N1CCC(Oc2ccc(C(=O)NCCC(N)=O)cc2Cl)CC1	-24.14%
COCCN(C)CCN1CC2(CCN(C3CCCOC3)CC2)OC1=O (stereo unspecified)	-0.4921%
Cn1nccc1CCNC(=O)[C@H]1CNC[C@H](C(=O)N2CCCC2)C1	89.07%
CS(=O)(=O)CCNCc1ccc(OCc2ccncc2)cc1	4.954%
Cc1ncncc1C(=O)N1CCCC1c1c(C)nn(C)c1Cl (stereo unspecified)	95.8%
CCCc1cc(C(=O)N(C)Cc2cccc3ncccc23)n(C)n1	20.91%

Compound	Percent Effect
CCCN(CC(=O)NC)C(=O)c1ccc(-c2nc(C)cs2)cc1	92.57%
Cc1nc([C@H]2C[C@@H]3CCN(Cc4ccc5c(c4)OCO5)C[C@H]3O2)no1	-27.54%
CC(C)OCCOCc1cccc(NC(=O)NCc2cnn(C)c2)c1	2.629%
O=C(Cc1ccon1)NC1CCCN(c2ccccc2F)C1=O (stereo unspecified)	99.65%
CC(C)CC(C)N(C)Cc1nnc(-c2ccco2)o1 (stereo unspecified)	9.065%
O=C(NCc1cccs1)[C@H]1CO[C@H]2CCN(C3CCCC3)C[C@H]2C1.O=C(O)C(F)(F)F	106.7%
CN1C(=O)C2(CCN(C(=O)c3ccccc3)CC2)c2cccc(F)c21.Cl	2.069%
Cc1nccn1C1CCCN(C(=O)c2ccc(N3CCCC3)nn2)C1 (stereo unspecified)	-4.751%
Cc1nc2cc(C3CCCCN3C(=O)C3CC3)nn2c(O)c1C (stereo unspecified)	136.9%
CN(C)CCN1CCOCC2(CCCN(C(=O)Cc3ccccc3)C2)C1.O=C(O)C(F)(F)F.O=C(O)C(F)(F)F (stereo unspecified)	-11.48%
CC(C)OCCN1CCN(C(=O)c2cc(-n3cccn3)ccn2)CC1	-9.064%
CC(=O)N1CCCC1c1nc(CN(C)C(=O)C(C)C)cc(N(C)C)n1 (stereo unspecified)	95.56%
Cc1ccc(C)c(CN(C)Cc2nnc3ccccn23)c1	-4.756%
Cc1noc(CCCC(=O)N2CCNC(=O)C2)n1	-6.568%
Cc1ccc(OCC2CCCN(CC3CCOCC3)C2)cc1 (stereo unspecified)	-21.59%
Cc1n[nH]cc1CNCC1(c2ccc3c(c2)OCO3)CCOCC1.Cl	4.447%
CCN1CCn2c(C)cnc2C12CCN(C(=O)c1ccco1)CC2.O=C(O)C(F)(F)F.O=C(O)C(F)(F)F	97.51%
CCO[C@H]1CC[C@H]2[C@H]1OCCN2C(=O)CC1=CCCCC1	80.53%
CCC(CC)N(C)S(=O)(=O)c1ccc(CCNC(C)=O)s1	-16.74%
N#Cc1cc(F)ccc1NCC1CCS(=O)(=O)CC1	-20.22%
Cc1cc(N2CCCC(O)(CN(C)C(=O)CCN)C2)c2cnccc2n1 (stereo unspecified)	91.76%
CCCN(CC1CC1)C(=O)Nc1ccc(N2CCSCC2)cc1C	-17.78%
CCC(NC1CCCC1)c1ccc(S(C)(=O)=O)cc1 (stereo unspecified)	102.8%
